According to PubChem BioAssay (NCI):
Compounds without any hit were thinned out: in the full panel of roughly 83,000, 20% have a hit.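 Plates (96-well) were seeded with cells, treated with compound at one concentration, and incubated for 48 hours before percent growth was determined.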 Activity calls are given as the source filed them. The calls were made as follows: active = growth percent below 10; inactive = the rest.

test system: HOP-62 NSCLC; assay: NCI-60 one-dose screen, 48 h (100 = growth as untreated, 0 = no growth, -100 = all killed); settings: 10 µM unless noted

SMILES | growth
O=C1c2cccc3cccc(c23)C(=O)N1N1C(=O)c2cccc3c(N4CCOCC4)ccc(c23)C1=O | 87.3% (inactive)
CCO/C=N/C1=C(C#N)C(c2ccc(OC)cc2)c2sc3c(F)cccc3c2O1 (stereo unspecified) | 49.5% (inactive)
Cc1ccc(CNc2ccc(Cl)cc2NCc2ccc(C)c(O)c2)cc1O | 40.5% (inactive)
O=C(c1ccc(-c2nc(CSc3nc4ccccc4s3)no2)cc1)N1CCSCC1 | 75.9% (inactive)
C/C(=C(/c1ccc(Cl)cc1)c1ccc(OCCN2CCCC2)cc1)c1ccc(Cl)cc1 | 104% (inactive)
CC[C@]12C=CCN3CC[C@@]4(c5cc(NC(=O)CCC(=O)OCc6cn(Cc7ccc(F)cc7)nn6)c(OC)cc5N(C)[C@H]4[C@@](O)(C(=O)OC)[C@@H]1OC(C)=O)[C@@H]32 | 100% (inactive)
C=C(C)[C@@H]1CC[C@]2(C(=O)O)CC[C@]3(C)[C@H](CC[C@@H]4[C@@]5(C)C[C@@H](Cc6cn(CCO[C@@H]7O[C@H](COC(C)=O)[C@H](OC(C)=O)[C@H](OC(C)=O)[C@H]7OC(C)=O)nn6)[C@H](O)C(C)(C)[C@@H]5CC[C@]43C)[C@@H]12 | 80.7% (inactive)
C=CCn1c(SCC(=O)Nc2ccc(C(=O)/C=C/c3ccc(Cl)cc3)cc2)nnc1-c1cc(-c2ccc(S(N)(=O)=O)cc2)nc2ccccc12 | 91.8% (inactive)
CCOC(=O)C1=NN(c2ccccc2)C(=O)/C1=C\N1C(=O)CC(=O)NC1=S | 90.1% (inactive)
CC12CCC3c4ccccc4CCC3(CO1)C2 (stereo unspecified) | 95.5% (inactive)
O=C1CC(N2C(=O)/C(=C/C(Cl)=C\c3ccc([N+](=O)[O-])cc3)SC2=S)C(=O)N1c1ccc(Cl)cc1 (stereo unspecified) | 50.4% (inactive)
